A number with no mark means an inactive call. Where a call stands in place of a potency, no number is given. Calls of active or inactive are those of the source. Calls come from the whole dose curve; as a rule, active = well fitted curve in the direction sought with a large enough effect in the repeat runs; inconclusive = weak or mixed curves; inactive = flat fitted curve, though single readings scatter.

The first assay in a line: qHTS assay to test for compound auto fluorescence at 460 nm (blue) in HEK293 cells (AID 720678). The following applies: blue autofluorescence 405/460 nm; series mostly up to 91.3 µM; fluorescence, % of triamterene: at the top concentration. An outline of the steps:
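Measured: blue fluorescence (Ex 405/Em 460 nm) of compound-treated HEK293 cells, incubated overnight at 37C with 5% CO2 and scaled to triamterene equivalents.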
For `O=C1c2c(O)cccc2Cc2cccc(O)c21`, the Potency entry is “inactive”.
For `CC(=O)Nc1c(I)c(NC(C)=O)c(I)c(C(=O)O)c1I`, the Potency result was “inactive”.
For the compound `Cn1c(=O)c2c(ncn2C)n(C)c1=O`, the Potency entry is “inactive”.
Regarding `CNNCc1ccc(C(=O)NC(C)C)cc1`, the Potency result was “inactive”.
As for `NC(=O)n1c(O)c(C(=O)c2cccs2)c2cc(Cl)ccc21`, the “fluorescence, % of triamterene” value was -0.0165% [at 46 µM].
As for `O=C1O[C@H]([C@@H](O)CO)C(O)=C1O`, the Potency entry is “inactive”.

A short description of another assay: qHTS assay to test for compound auto fluorescence at 590 nm (red) in HEK293 cells (AID 720679). The following applies: red autofluorescence 540/590 nm; series mostly up to 91.3 µM; fluorescence, % of fluorescent control: at the top concentration. An outline of the steps:
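Using HEK293 cells at 2,000 per well, the screen added 23 nL of each compound after cell attachment and incubated overnight (37C, 5% CO2). The plate reader then captured red-label fluorescence, Ex/Em 540/590nm.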
Background: In qHTS, concentration-response curves come from the screen itself.
For the compound `CC1(C)S[C@@H]2[C@H](NC(=O)[C@H](N)c3ccccc3)C(=O)N2[C@H]1C(=O)O`, the Potency entry is “inactive”.
As to `CN(C)CCOC(C)(c1ccccc1)c1ccccn1` (stereo not given), the Potency result was “inactive”.
In the case of `COc1ccc(OC(F)(F)F)cc1CN[C@H]1CCCN[C@H]1c1ccccc1`, the “fluorescence, % of fluorescent control” value was -0.218%.
As to `CCCCCCCCCCCCCCCC[N+](C)(C)Cc1ccccc1`, the Potency entry was “inactive”.
For the compound `Cc1cn([C@H]2C=C[C@@H](CO)O2)c(=O)[nH]c1=O`, the Potency entry was “inactive”.
Turning to `Nc1ccc(O)c([N+](=O)[O-])c1`, the “fluorescence, % of fluorescent control” value was -0.757%.
Turning to `CC(O)(P(=O)(O)O)P(=O)(O)O`, the Potency entry is “inactive”.
Same read-out and setting: the entry for `Cc1cc(C)nc(NS(=O)(=O)c2ccc(N)cc2)n1` is “inactive”; for `CN(C)C(=S)SC(=S)N(C)C` it is “inactive”; for `NC1CCCCC1` it is “inactive”.
As for `Nc1c(N=Nc2ccc(-c3ccc(N=Nc4cc(S(=O)(=O)O)c5ccccc5c4N)cc3)cc2)cc(S(=O)(=O)O)c2ccccc12`, the Potency result is “inactive”.
With `CCCCOC(=O)c1ccc(O)cc1`, the Potency result was “inactive”.
In the case of `CC(C)C(=O)Nc1ccc([N+](=O)[O-])c(C(F)(F)F)c1`, the Potency result was “inactive”.
As to `Nc1ccc([N+](=O)[O-])cc1O`, the “fluorescence, % of fluorescent control” value is -0.471%.
`Cc1cccc(C)c1`: the Potency result is “inactive”.
Take `CN(C)CCOC(c1ccccc1)c1ccccc1`: the Potency entry is “inactive”.
In the case of `CN1CCc2cccc3c2[C@H]1Cc1ccc(O)c(O)c1-3`, the Potency result was “inactive”.
For the compound `Nc1c2c(nc3ccccc13)CCCC2`, the Potency result was “inactive”.
Consider `CCCCCCCCCCCC[N+](C)(C)Cc1ccccc1`, for which the Potency entry is “inactive”.
`COc1ccc2c(c1)c(CC(=O)O)c(C)n2C(=O)c1ccc(Cl)cc1`: the Potency entry is “inactive”.
`Oc1ccccc1`: the Potency result was “inactive”.
In the case of `COc1cccc(O)c1O`, the “fluorescence, % of fluorescent control” value is 0.0404% [at 95.7 µM].
In the case of `Nc1ccc(S(N)(=O)=O)cc1`, the Potency result was “inactive”.
Turning to `O=C1c2c(O)cccc2Cc2cccc(O)c21`, the Potency result was “inactive”.
As to `CC(=O)Nc1c(I)c(NC(C)=O)c(I)c(C(=O)O)c1I`, the Potency entry was “inactive”.
On to `Cn1c(=O)c2c(ncn2C)n(C)c1=O`, for which the Potency result is “inactive”.
On to `CNNCc1ccc(C(=O)NC(C)C)cc1`, for which the Potency result is “inactive”.
For the compound `NC(=O)n1c(O)c(C(=O)c2cccs2)c2cc(Cl)ccc21`, the “fluorescence, % of fluorescent control” value was -0.0456% [at 46 µM].
As to `O=C1O[C@H]([C@@H](O)CO)C(O)=C1O`, the Potency result was “inactive”.

These data come from PubChem BioAssay (Tox21).
